10 compounds from PubChem BioAssay (NCI) can be followed below.

Experiment [1] is described as follows: NCI Yeast Anticancer Drug Screen. Data for the rad50 strain (AID 155).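 Also: 0% = growth of vehicle-only cultures of the same strain.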 The following applies: S. cerevisiae rad50 strain growth inhibition, active compounds read high. Put shortly: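 Compounds were tested on a yeast strain with an engineered DNA damage repair alteration; the reported value is growth inhibition normalised to vehicle treatment.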
The nature of experiment [2]: NCI Yeast Anticancer Drug Screen. Data for the mec2-1 strain (AID 157). Conditions: S. cerevisiae mec2-1 strain, active compounds read high. The essentials: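 Strain: mec2-1 (DNA repair/cell cycle alteration). Compound exposure, then growth measured; inhibition expressed relative to vehicle.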
Experiment [3] can be described thus: NCI Yeast Anticancer Drug Screen. Data for the sgs1 mgt1 strain (AID 161).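 Also: 0% = growth of cultures given vehicle only.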 The following applies: S. cerevisiae sgs1 mgt1 strain, active compounds read high. The essentials:
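Inhibition of yeast growth, normalised to vehicle-treated controls, is reported for a strain bearing genetic alterations in DNA damage repair.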

A short description of experiment [4]: NCI Yeast Anticancer Drug Screen. Data for the cln2 rad14 strain (AID 165).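 Also: 0% = growth equal to vehicle treated cultures.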 Conditions: S. cerevisiae cln2 rad14 strain, active compounds read high. Put shortly: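 Compounds are applied to the cln2 rad14 yeast strain, and growth is then compared with that of vehicle-treated cultures to give inhibition.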
A short description of experiment [5]: NCI Yeast Anticancer Drug Screen. Data for the bub3 strain (AID 167). The following applies: S. cerevisiae bub3 mutant strain, active compounds read high. The essentials: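 Growth of a checkpoint-deficient yeast mutant is measured after compound exposure. Values represent inhibition relative to vehicle.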
Experiment [6] is described as follows: NCI Yeast Anticancer Drug Screen. Data for the mlh1 rad18 strain (AID 175). The following applies: S. cerevisiae mlh1 rad18 strain growth inhibition, active compounds read high. Put shortly:
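Read-out is yeast growth inhibition, calculated against vehicle-only controls. The compound was applied to a strain engineered with DNA damage repair alterations.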

Where [7] appears, read: at 5.0 µM (retest, dose inferred, filed as 0.5).
The mark [8] stands for this setting: at 50.0 µM (retest, dose inferred, filed as 5.0).

The panel holds about 79,000 compounds, 15% with a hit somewhere; the sample as a whole holds those more often. A number with no mark means an inactive call. Active and inactive are the calls of the source. Rule as the data show it: active = growth inhibition above about 70%; inactive = the rest.

Turning to `COc1ccccc1/C=C(\NC(=O)c1ccccc1)c1nc2ccccc2[nH]1`, the growth inhibition in experiment [1] (setting [7]) was 42%; in experiment [1] (setting [8]), 96% (active); in experiment [1] (at 50.0 µM), 97.8% (active); in experiment [2] (setting [7]) it was 30%; in experiment [2] (setting [8]) it was 98% (active); in experiment [2] (at 50.0 µM) it was 95% (active). For the same compound, the growth inhibition in experiment [3] (setting [7]) is 38%; in experiment [3] (setting [8]) it was 99% (active); in experiment [3] (at 50.0 µM), 96.4% (active); in experiment [4] (setting [7]), 16%; in experiment [4] (setting [8]) it was 74% (active); in experiment [4] (at 50.0 µM), 95% (active). Also, the growth inhibition in experiment [5] (setting [7]) is 3%; in experiment [5] (setting [8]), 88% (active); in experiment [5] (at 50.0 µM), 98% (active); in experiment [6] (setting [7]) it was 21%; in experiment [6] (setting [8]), 96% (active); in experiment [6] (at 50.0 µM) it was 96.4% (active).
As to `S=C(NC(=S)Nc1ccccc1)Nc1ccccc1`, the growth inhibition is 0% in experiment [1] (setting [7]); 29% in experiment [1] (setting [8]); 93.8% (active) in experiment [1] (at 50.0 µM); -5% in experiment [2] (setting [7]); 37% in experiment [2] (setting [8]); 82.9% (active) in experiment [2] (at 50.0 µM). In addition, the growth inhibition in experiment [3] (setting [7]) was 7%; in experiment [3] (setting [8]) it was 69%; in experiment [3] (at 50.0 µM) it was 96.3% (active); in experiment [4] (setting [7]), -8%; in experiment [4] (setting [8]) it was 8%; in experiment [4] (at 50.0 µM) it was 91.7% (active). The growth inhibition in experiment [5] (setting [7]) was -1%; in experiment [5] (setting [8]) it was 21%; in experiment [5] (at 50.0 µM), 96.3% (active); in experiment [6] (setting [7]), 8%; in experiment [6] (setting [8]), 55%; in experiment [6] (at 50.0 µM) it was 95.3% (active).
For `COc1cc2c(cc1OC)NCC1COc3c(ccc(OC)c3OC)C1=N2` (stereo not given), the growth inhibition in experiment [1] (setting [7]) was 12%; in experiment [1] (setting [8]), 14%; in experiment [1] (at 50.0 µM), -44.9%; in experiment [2] (setting [7]), 14%; in experiment [2] (setting [8]), 8%; in experiment [2] (at 50.0 µM), -6.65%. Besides, the growth inhibition is 15% in experiment [3] (setting [7]); 17% in experiment [3] (setting [8]); -18.4% in experiment [3] (at 50.0 µM); 19% in experiment [4] (setting [7]); 17% in experiment [4] (setting [8]); 11.1% in experiment [4] (at 50.0 µM). In addition, the growth inhibition is 17% in experiment [5] (setting [7]); 22% in experiment [5] (setting [8]); 16% in experiment [5] (at 50.0 µM); 12% in experiment [6] (setting [7]); 24% in experiment [6] (setting [8]); -37.8% in experiment [6] (at 50.0 µM).
In the case of `CC(CC(C)[C@H]1CCC2[C@H]3C(CC(=O)[C@@]21C)[C@@]1(C)CCC(O)C[C@H]1C[C@@H]3O)C(=O)O` (stereo not given in full), the growth inhibition is -1% in experiment [1] (setting [7]); 99% (active) in experiment [1] (setting [8]); 98.3% (active) in experiment [1] (at 50.0 µM); 1% in experiment [2] (setting [7]); 99% (active) in experiment [2] (setting [8]); 98.5% (active) in experiment [2] (at 50.0 µM). The growth inhibition was -1% in experiment [3] (setting [7]); 98% (active) in experiment [3] (setting [8]); 98.8% (active) in experiment [3] (at 50.0 µM); -4% in experiment [4] (setting [7]); 99% (active) in experiment [4] (setting [8]); 96.8% (active) in experiment [4] (at 50.0 µM). Moreover, the growth inhibition in experiment [5] (setting [7]) is -4%; in experiment [5] (setting [8]), 98% (active); in experiment [5] (at 50.0 µM), 99% (active); in experiment [6] (setting [7]), 10%; in experiment [6] (setting [8]) it was 99% (active); in experiment [6] (at 50.0 µM), 98.2% (active).
`CC(C)(C)OC(=O)N[C@H]1CC2(C=C(Cl)C(=O)C(Cl)=C2)OC1=O`: the growth inhibition in experiment [1] (setting [7]) was 32%; in experiment [1] (setting [8]), 70% (active); in experiment [1] (at 50.0 µM), 86.5% (active); in experiment [2] (setting [7]) it was 16%; in experiment [2] (setting [8]) it was 72% (active); in experiment [2] (at 50.0 µM), 80.8% (active). In addition, the growth inhibition in experiment [3] (setting [7]) is 23%; in experiment [3] (setting [8]), 90% (active); in experiment [3] (at 50.0 µM) it was 90.8% (active); in experiment [4] (setting [7]) it was 13%; in experiment [4] (setting [8]), 31%; in experiment [4] (at 50.0 µM), 69.2%. Further, the growth inhibition in experiment [5] (setting [7]) was 14%; in experiment [5] (setting [8]) it was 83% (active); in experiment [5] (at 50.0 µM) it was 70.4% (active); in experiment [6] (setting [7]), 43%; in experiment [6] (setting [8]), 92% (active); in experiment [6] (at 50.0 µM), 81% (active).
Regarding `O=C1CCC(Cc2ccc(Cl)cc2Cl)C(=O)N1` (stereo not given), the growth inhibition was -8% in experiment [1] (setting [7]); 3% in experiment [1] (setting [8]); -7.6% in experiment [1] (at 50.0 µM); -3% in experiment [2] (setting [7]); -6% in experiment [2] (setting [8]); 6.15% in experiment [2] (at 50.0 µM). The growth inhibition in experiment [3] (setting [7]) is 45%; in experiment [3] (setting [8]), 95% (active); in experiment [3] (at 50.0 µM), 92.8% (active); in experiment [4] (setting [7]) it was -4%; in experiment [4] (setting [8]), -2%; in experiment [4] (at 50.0 µM), -68.7%. Further, the growth inhibition in experiment [5] (setting [7]) was -4%; in experiment [5] (setting [8]) it was 0%; in experiment [5] (at 50.0 µM) it was -47.7%; in experiment [6] (setting [7]) it was -5%; in experiment [6] (setting [8]) it was 3%; in experiment [6] (at 50.0 µM), -7%.
In the case of `CCCCc1c2c(nc3c1CCC/C3=C\c1ccccc1)C(=O)C(CN(C)C)CC2` (stereo not given), the growth inhibition in experiment [1] (setting [7]) is 16%; in experiment [1] (setting [8]), 96% (active); in experiment [1] (at 50.0 µM) it was 86.3% (active); in experiment [2] (setting [7]) it was 10%; in experiment [2] (setting [8]), 97% (active); in experiment [2] (at 50.0 µM), 89.1% (active). In addition, the growth inhibition is 29% in experiment [3] (setting [7]); 97% (active) in experiment [3] (setting [8]); 86.5% (active) in experiment [3] (at 50.0 µM); 11% in experiment [4] (setting [7]); 96% (active) in experiment [4] (setting [8]); 86.8% (active) in experiment [4] (at 50.0 µM). Moreover, the growth inhibition in experiment [5] (setting [7]) is 13%; in experiment [5] (setting [8]), 95% (active); in experiment [5] (at 50.0 µM), 84.5% (active); in experiment [6] (setting [7]), 11%; in experiment [6] (setting [8]) it was 96% (active); in experiment [6] (at 50.0 µM) it was 84.5% (active).
For the compound `CNC1=C2NC(=O)/C(C)=C\C=C\C(C)C(O)C(C)C(O)C(C)C(OC(C)=O)C(C)C(OC)/C=C/OC3(C)Oc4c(C)c(O)c(c(c4C3=O)C1=O)C2=O` (stereo not given), the growth inhibition in experiment [1] (setting [7]) was -6%; in experiment [1] (setting [8]), 56%; in experiment [1] (at 50.0 µM), 52.3%; in experiment [2] (setting [7]) it was -2%; in experiment [2] (setting [8]), 61%; in experiment [2] (at 50.0 µM), 52.8%. In addition, the growth inhibition was 1% in experiment [3] (setting [7]); 55% in experiment [3] (setting [8]); 45.7% in experiment [3] (at 50.0 µM); -4% in experiment [4] (setting [7]); 59% in experiment [4] (setting [8]); 49% in experiment [4] (at 50.0 µM). Besides, the growth inhibition was -2% in experiment [5] (setting [7]); 58% in experiment [5] (setting [8]); 52% in experiment [5] (at 50.0 µM); -4% in experiment [6] (setting [7]); 64% in experiment [6] (setting [8]); 56.5% in experiment [6] (at 50.0 µM).
Regarding `C=CCSc1nc2ccccc2c(=O)n1Cc1ccco1`, the growth inhibition in experiment [1] (setting [7]) was 50%; in experiment [1] (setting [8]), 59%; in experiment [1] (at 50.0 µM), -7.25%; in experiment [2] (setting [7]) it was 25%; in experiment [2] (setting [8]) it was 36%; in experiment [2] (at 50.0 µM), -12.2%. Further, the growth inhibition in experiment [3] (setting [7]) is 33%; in experiment [3] (setting [8]), 59%; in experiment [3] (at 50.0 µM) it was 22.4%; in experiment [4] (setting [7]), 27%; in experiment [4] (setting [8]) it was 26%; in experiment [4] (at 50.0 µM) it was -54.2%. The growth inhibition in experiment [5] (setting [7]) is 45%; in experiment [5] (setting [8]), 77% (active); in experiment [5] (at 50.0 µM), 19.4%; in experiment [6] (setting [7]), 43%; in experiment [6] (setting [8]), 64%; in experiment [6] (at 50.0 µM), 46.5%.
On to `CN(C)CCOc1cc2c(c3ccccc13)-c1ccccc1C2O` (stereo not given), for which the growth inhibition in experiment [1] (setting [7]) is 30%; in experiment [1] (setting [8]), 96% (active); in experiment [1] (at 50.0 µM) it was 98.3% (active); in experiment [2] (setting [7]) it was 0%; in experiment [2] (setting [8]), 45%; in experiment [2] (at 50.0 µM) it was 26.8%. Moreover, the growth inhibition is 9% in experiment [3] (setting [7]); 69% in experiment [3] (setting [8]); 67.8% in experiment [3] (at 50.0 µM); 1% in experiment [4] (setting [7]); 31% in experiment [4] (setting [8]); 38.1% in experiment [4] (at 50.0 µM). Also, the growth inhibition in experiment [5] (setting [7]) is 2%; in experiment [5] (setting [8]), 34%; in experiment [5] (at 50.0 µM), 34.5%; in experiment [6] (setting [7]), 7%; in experiment [6] (setting [8]) it was 83% (active); in experiment [6] (at 50.0 µM), 72.8% (active).
